SMILES strings stand for the structures. Unmarked numbers belong to inactive results. Unless noted, calls follow the shape of the dose curve; as a rule, active = well fitted curve in the direction sought with a large enough effect; inconclusive = small, poorly fitted or top-dose-only effect, or effect the other way, or another doubt; inactive = no such curve, though single readings can be large or run the other way. Results filed as inconclusive are left out.

Sequence of Beta-2 adrenergic receptor (Homo sapiens) (P07550 whole entry, looked up): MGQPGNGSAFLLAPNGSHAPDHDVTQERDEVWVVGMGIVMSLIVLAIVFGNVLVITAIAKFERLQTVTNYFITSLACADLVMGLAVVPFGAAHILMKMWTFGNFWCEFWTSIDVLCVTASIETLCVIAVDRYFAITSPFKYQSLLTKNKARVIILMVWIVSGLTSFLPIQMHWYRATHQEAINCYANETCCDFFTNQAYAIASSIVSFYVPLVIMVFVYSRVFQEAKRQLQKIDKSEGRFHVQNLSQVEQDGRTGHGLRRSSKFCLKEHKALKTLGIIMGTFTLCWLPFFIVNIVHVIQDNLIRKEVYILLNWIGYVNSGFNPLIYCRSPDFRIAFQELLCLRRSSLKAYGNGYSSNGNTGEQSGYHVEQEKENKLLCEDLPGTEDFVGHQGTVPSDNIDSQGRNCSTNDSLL

System in one test: not listed separately
The test is described as follows: qHTS Validation Assay to Find Inhibitors of Chronic Active B-Cell Receptor Signaling (AID 485345; active = well fitted curve in the direction sought with a large enough effect in the main read-out, with a control signal flat, not every such curve was filed as active;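 also: 0% = untreated basal cells and 100% = 10 µM MG-132 proteasome inhibitor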). Particulars: ABC-DLBCL cells, chronic BCR signaling reporter, CBG luciferase; series mostly up to 46.1 µM; activity change: at the top concentration. The gist of the method: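 TMD8 ABC-DLBCL cells stably carrying doxycycline-inducible IkappaBalpha–green luciferase fusion plus unfused red luciferase; compounds 46 uM to 3 nM, 4 h at 37C with doxycycline. Corrected green/red luminescence ratio normalized to 10 uM MG-132 and basal cell wells; curves fitted.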
Take `O=C(c1ccc(Cl)cc1)N1CCN(c2ccc([N+](=O)[O-])c3ncccc23)CC1`: the “activity change” value was -1.3%.
For the compound `C[C@@H](CN1CCC(Cc2ccccc2)CC1)[C@@H](O)c1ccc(O)cc1`, the “activity change” value was 0.888%.
For `CC(COc1ccc(/C=C/c2ccccc2)cc1)[N+](C)(C)C` (stereo unspecified), the “activity change” value was 0.155%.
Same read-out and setting: to `C[N+]1(C)CCC(OC(=O)C(c2ccccc2)c2ccccc2)CC1` belongs 6.77%; to `COC1=C(OC)C(=O)c2ccccc2C1=O`, 1.03%; to `CC(C)ON([C@@H](C(=O)NO)C(C)C)S(=O)(=O)c1ccc(-c2ccccc2)cc1`, -9.53%.
With `CN1CCc2ccccc2Cc2[nH]c3ccccc3c2CC1`, the “activity change” value is -9.25%.
On the same count and under the same terms, to `N=c1ccn2c(n1)O[C@H]1[C@H](O)[C@@H](CO)O[C@H]12` belongs -3.87%.

The next test has as its target Beta-2 adrenergic receptor (Homo sapiens) (UniProt P07550). The test can be described thus: qHTS validation assay of beta-arrestin-biased ligands of beta2-adrenergic receptor (AID 485366). Also: 0% is about no effect. Conditions: cell-based beta-arrestin recruitment to ADRB2, qHTS; series mostly up to 46.1 µM; activation: at the top concentration. The gist of the method: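 Luminescence from a tTA-responsive luciferase, induced when recombinant beta-arrestin is recruited to recombinant beta2-AR, served as the agonism signal. Cells were exposed to compound for 18 hr at 37 degrees C; titrations spanned up to 46 microM.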
Consider `Nc1ncnc2c1c(I)cn2[C@@H]1C[C@H](N)[C@@H](O)[C@H]1O`, for which the “activation” value is -0.0262%.
On the same count and under the same terms, to `CNCC[C@H](Oc1ccc(C(F)(F)F)cc1)c1ccccc1` belongs -0.181%; to `CN(C)c1ccc(/C=C2\C(=O)Nc3ccccc32)cc1`, 1.35%; to `Oc1ccccc1O`, 0.303%.
Same read-out and setting: under `CC[C@@H](C)[C@H]1O[C@]2(CC[C@H]1C)C[C@@H]1C[C@@H](CC=C(C)[C@@H](O[C@H]3C[C@H](OC)[C@@H](O[C@H]4C[C@H](OC)[C@@H](O)[C@H](C)O4)[C@H](C)O3)[C@@H](C)C=CC=C3CO[C@@H]4[C@H](O)C(C)=C[C@@H](C(=O)O1)[C@]34O)O2` stands -0.0513%.
Same read-out and setting: under `CC12C(=O)OC(=O)C1(C)C1CCC2O1` (stereo unspecified) stands -0.0958%; under `Cc1cc2c(cc1Cl)N(C(=O)Nc1ccc(Oc3cccnc3C)nc1)CC2`, -1.14%; under `O=C(/C=C/c1ccc(O)cc1)c1ccc(O)cc1O`, 0.463%.

Values taken from PubChem BioAssay (NCATS).
